According to the supplement of paper PMC8975748:
Where a name gives a salt, the structure may show the parent alone. ± gives the standard deviation of the averaged measurements.

Legend:
[1] = system: Saccharomyces cerevisiae BY4741 SeMeCo community; assay: mean cell size (pixel area) (pixels); higher = larger cells; settings: 10 µM; 24 h; SM minimal medium
Outline: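 A fluorescent Saccharomyces cerevisiae BY4741 community carrying four plasmids was used, with each plasmid complementing one auxotrophy and bearing a fluorescent marker. An overnight preculture at OD600 = 1.0 was diluted to OD600 = 0.3, and 70 µl went into 384-well plates acoustically predosed with drug (final 10 µM) in SM medium for 24 h. After paraformaldehyde fixation, cells were imaged by automated confocal microscopy and analysed in Harmony, giving the mean cell pixel area per well. Each value is the average of 3 replicates. Same SeMeCo high-content imaging drug screen: Selleck FDA-approved drugs at 10 µM, 24 h in SM medium, 384-well plates, 3 replicates.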

[2] = system: Saccharomyces cerevisiae BY4741 SeMeCo community; assay: z-score of prototroph abundance vs DMSO median; higher = larger share of this subpopulation than in DMSO controls; settings: 10 µM; 24 h; SM minimal medium; subpopulation (auxotrophy): Prototroph
Outline: (§1)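 Subpopulation abundance was reported as a z-score against the median of vehicle wells. The Saccharomyces cerevisiae BY4741 community, carrying four plasmids that each restored one auxotrophy and encoded a distinct fluorescent protein, was grown 24 h in minimal SM medium in 384-well plates holding library drugs at 10 µM final. Cells were paraformaldehyde-fixed and imaged by automated confocal microscopy, with single-auxotroph fluorescent strains used for thresholds and autofluorescence correction.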

[3] = system: Saccharomyces cerevisiae BY4741 SeMeCo community; assay: z-score of subpopulation abundance vs DMSO median, subpopulation auxotrophic for M; higher = larger share of this subpopulation than in DMSO controls; settings: 10 µM; 24 h; SM minimal medium; subpopulation (auxotrophy): M
Outline: as §1

[4] = system: Saccharomyces cerevisiae BY4741 SeMeCo community; assay: z-score of subpopulation abundance vs DMSO median, subpopulation auxotrophic for L; higher = larger share of this subpopulation than in DMSO controls; settings: 10 µM; 24 h; SM minimal medium; subpopulation (auxotrophy): L
Outline: as §1

[5] = system: Saccharomyces cerevisiae BY4741 SeMeCo community; assay: z-score of subpopulation abundance vs DMSO median, subpopulation auxotrophic for H; higher = larger share of this subpopulation than in DMSO controls; settings: 10 µM; 24 h; SM minimal medium; subpopulation (auxotrophy): H
Outline: as §1

[6] = system: Saccharomyces cerevisiae BY4741 SeMeCo community; assay: z-score of subpopulation abundance vs DMSO median, subpopulation auxotrophic for LU; higher = larger share of this subpopulation than in DMSO controls; settings: 10 µM; 24 h; SM minimal medium; subpopulation (auxotrophy): LU
Outline: as §1

[7] = system: Saccharomyces cerevisiae BY4741 SeMeCo community; assay: z-score of subpopulation abundance vs DMSO median, subpopulation auxotrophic for HM; higher = larger share of this subpopulation than in DMSO controls; settings: 10 µM; 24 h; SM minimal medium; subpopulation (auxotrophy): HM
Outline: as §1

[8] = system: Saccharomyces cerevisiae BY4741 SeMeCo community; assay: z-score of subpopulation abundance vs DMSO median, subpopulation auxotrophic for HU; higher = larger share of this subpopulation than in DMSO controls; settings: 10 µM; 24 h; SM minimal medium; subpopulation (auxotrophy): HU
Outline: as §1

[9] = system: Saccharomyces cerevisiae BY4741 SeMeCo community; assay: z-score of subpopulation abundance vs DMSO median, subpopulation auxotrophic for HL; higher = larger share of this subpopulation than in DMSO controls; settings: 10 µM; 24 h; SM minimal medium; subpopulation (auxotrophy): HL
Outline: as §1

[10] = system: Saccharomyces cerevisiae BY4741 SeMeCo community; assay: z-score of subpopulation abundance vs DMSO median, subpopulation auxotrophic for HLU; higher = larger share of this subpopulation than in DMSO controls; settings: 10 µM; 24 h; SM minimal medium; subpopulation (auxotrophy): HLU
Outline: as §1

[11] = system: Saccharomyces cerevisiae BY4741 SeMeCo community; assay: z-score of subpopulation abundance vs DMSO median, subpopulation auxotrophic for HUM; higher = larger share of this subpopulation than in DMSO controls; settings: 10 µM; 24 h; SM minimal medium; subpopulation (auxotrophy): HUM
Outline: as §1

[12] = system: Saccharomyces cerevisiae BY4741 SeMeCo community; assay: z-score of subpopulation abundance vs DMSO median, subpopulation auxotrophic for LUM; higher = larger share of this subpopulation than in DMSO controls; settings: 10 µM; 24 h; SM minimal medium; subpopulation (auxotrophy): LUM
Outline: as §1

[13] = system: Saccharomyces cerevisiae BY4741 SeMeCo community; assay: z-score of subpopulation abundance vs DMSO median, subpopulation auxotrophic for HLUM; higher = larger share of this subpopulation than in DMSO controls; settings: 10 µM; 24 h; SM minimal medium; subpopulation (auxotrophy): HLUM
Outline: as §1

[14] = system: Saccharomyces cerevisiae BY4741 SeMeCo community; assay: z-score of subpopulation abundance vs DMSO median, subpopulation auxotrophic for U; higher = larger share of this subpopulation than in DMSO controls; settings: 10 µM; 24 h; SM minimal medium; subpopulation (auxotrophy): U
Outline: as §1

[15] = system: Saccharomyces cerevisiae BY4741 SeMeCo community; assay: z-score of subpopulation abundance vs DMSO median, subpopulation auxotrophic for LM; higher = larger share of this subpopulation than in DMSO controls; settings: 10 µM; 24 h; SM minimal medium; subpopulation (auxotrophy): LM
Outline: as §1

[16] = system: Saccharomyces cerevisiae BY4741 SeMeCo community; assay: z-score of subpopulation abundance vs DMSO median, subpopulation auxotrophic for UM; higher = larger share of this subpopulation than in DMSO controls; settings: 10 µM; 24 h; SM minimal medium; subpopulation (auxotrophy): UM
Outline: as §1

[17] = system: Saccharomyces cerevisiae BY4741 SeMeCo community; assay: z-score of subpopulation abundance vs DMSO median, subpopulation auxotrophic for HLM; higher = larger share of this subpopulation than in DMSO controls; settings: 10 µM; 24 h; SM minimal medium; subpopulation (auxotrophy): HLM
Outline: as §1

Structure (SMILES)	mean cell size [1]	z-score of prototroph abundance [2]	z-score of subpopulation abundance [3]	z-score of subpopulation abundance [4]	z-score of subpopulation abundance [5]	z-score of subpopulation abundance [6]	z-score of subpopulation abundance [7]	z-score of subpopulation abundance [8]	z-score of subpopulation abundance [9]	z-score of subpopulation abundance [10]	z-score of subpopulation abundance [11]	z-score of subpopulation abundance [12]	z-score of subpopulation abundance [13]	z-score of subpopulation abundance [14]	z-score of subpopulation abundance [15]	z-score of subpopulation abundance [16]	z-score of subpopulation abundance [17]
NC(=O)[C@@H]1CC[C@@H]2CN1C(=O)N2OS(=O)(=O)O [Avibactam sodium]	12.68 ± 0.1	-0.66	0.79	0.6	-0.62	1.12	0.85	-0.2	-0.05	0.1	-0.02	0.46	1.05				
Cc1[nH]cnc1CN1CCc2c(c3ccccc3n2C)C1=O [Alosetron Hydrochloride]	12 ± 0.2	-0.91	0.38			1.07	0.69	0.97	0	-0.13	0.46	-0.03	1.5	1.4	0.27	0.96	0.08
CC(=O)OCC(CCn1cnc2cnc(N)nc21)COC(C)=O [Famciclovir]	12.6 ± 0.22	0.55	-0.23	0.46	0.1	-0.41	0.41		0.32	-0.67	-0.82		1.06	-0.77	-0.17		
OC(c1ccccc1)(c1ccccc1)C12CC[N+](CCOCc3ccccc3)(CC1)CC2 [Umeclidinium bromide]	12.49 ± 0.074	0.82	-0.28	0.22	-0.1	-0.42		-0.27	-0.7	-0.12	-0.43	-0.49	-0.28	-0.23	-0.42	-1.45	
CO/N=C(\C(=O)N[C@@H]1C(=O)N2C(C(=O)O)=C(CSc3nc(=O)c(O)nn3C)CS[C@H]12)c1csc(N)n1 [Ceftriaxone Sodium Trihydrate]	12.23 ± 0.09	0.45	-1.17	2.07	-0.32	0.56		0.14	0.91	2.14	-2.14	-0.43		0.09	-0.18	-2.42	
O=C(O)C[C@H](O)C[C@H](O)/C=C/c1c(C2CC2)nc2ccccc2c1-c1ccc(F)cc1 [Pitavastatin Calcium]	12 ± 0.2	-2.8	1	0.86		1.45	4.05	2.66	1.83	1.38	3.37		1.55			1.84	
O=C(Nc1cccc(C2=NCCN2)c1)Nc1cccc(C2=NCCN2)c1 [Imidocarb dipropionate]	12.1 ± 0.27	0.72	-1.19	-0.04		0.44		0.05	-0.57	0.17	-0.49			0.07	-0.28	-0.26	
CC(=O)N1CCN(c2ccc(OCC3COC(Cn4ccnc4)(c4ccc(Cl)cc4Cl)O3)cc2)CC1 (configuration not stated) [Ketoconazole]			-1.31	-0.63	0.08	-0.4	-1.06		-0.6	-0.27	0.03	-0.27	-0.62	-0.47	-0.27	-0.23	
